# Source: PubChem BioAssay
# Compounds with a hit are over-represented: about 19% of the library has one in this group of screens.
# DT40 TDP1 CPT: qHTS for Inhibitors of human tyrosyl-DNA phosphodiesterase 1 (TDP1): qHTS in cells in presence of CPT. chicken DT40 Tdp1-/-;hTDP1 cells + 20 nM CPT, ATP luminescence, 48 h. Potency, µM (highest dose often 46.2 µM), for the others: at the top dose activity change, negative = growth inhibition, hits mostly inhibitors. 420,000 compounds, 12% hits; note: potency is the fitted concentration of half-maximal effect; % is set by controls: 0 for no effect and ±100 for the full control effect; nearly all actives have a fitted effect of over 55% in size
#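 Cell growth measured by CellTiter-Glo luminescence after a minimum 48 h, 37 C compound exposure with 20 nM CPT in Tdp1-knockout DT40 cells stably expressing hTDP1, seeded 400/well; qHTS titration format.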
# SW480 rereplic: A quantitative high throughput screen for small molecules that induce DNA re-replication in SW480 colon adenocarcinoma cells. SW480 DNA re-replication, Hoechst DNA content imaging, 48 h. Potency, µM (series often up to 46.1 µM), for the others: at the highest dose re-replication activation, usual class: activators. 340,000 compounds, 1.8% hits. AID 624297, 2012; note: potency is the fitted concentration of half-maximal effect; % of control where 0% means no effect; nearly all actives have a fitted effect of over 55% in size
#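 Treated cells incubate 48 hr (37 C, 5% CO2), are stained 40 min with Hoechst, and nuclear fluorescence is enumerated; a rise in nuclei with high DNA signal marks re-replication.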
# IL-1B inflam inh: qHTS for Inhibitors of Inflammasome Signaling: IL-1-beta AlphaLISA Primary Screen; activity change, % at 57.5 µM; AID 743279, 2014; THP-1 LPS/ATP IL-1B secretion, AlphaLISA, 16 h; active compounds read low; 360,000 compounds, 4.7% hits; in the data active = activity change below about -50%; inconclusive = mostly about -30% to -49%; note: % is set by controls: 0 for no effect and ±100 for the full control effect
#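 Secreted IL-1B measured by AlphaLISA bead assay after 16 h compound exposure of THP-1 cells; compounds (final up to 57.5 uM) added 1 h before LPS (250 ng/mL) and ATP (1.25 mM) stimulation; lower signal means less secretion.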
# Chronic BCR inh: qHTS Assay to Find Inhibitors of Chronic Active B-Cell Receptor Signaling | ABC-DLBCL IkBa-CBG/CBR reporter, luminescence ratio, 4 h | Potency, µM (top dose mostly 46.1 µM), for the others: at the top dose activity change, negative = inhibition, actives largely listed as inhibitors | 340,000 compounds, 0.05% hits | AID 493014, 2011; active = well fitted inhibition curve with a large enough effect in the signal ratio, with a control signal flat, not every such curve was filed as active; inconclusive = small, poorly fitted or top-dose-only effect, or effect the other way, or a change in a side signal; the % refers to the signal ratio;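 note: potency is the fitted concentration of half-maximal effect; plate controls were basal doxycycline-induced cells for no effect and cells given 10 µM MG132 for full effect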
#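 TMD8 ABC-DLBCL cells carrying doxycycline-inducible green luciferase fused to IkappaBalpha plus unfused red luciferase were exposed to compounds (up to 46 uM) for 4 hrs at 37C. Activity came from the overlap-corrected green/red luminescence ratio.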
# TDP1 cell noCPT: qHTS for Inhibitors of human tyrosyl-DNA phosphodiesterase 1 (TDP1): qHTS in cells in absence of CPT. 420,000 compounds, 15% hits. DT40 Tdp1-/- hTDP1 cells, no CPT, ATP luminescence, 48 h. Potency, µM (top dose mostly 46.2 µM), without a hit: at the top dose activity change, negative = growth inhibition, actives largely listed as inhibitors; note: potency is the fitted concentration of half-maximal effect; % is set by controls: 0 for no effect and ±100 for the full control effect; nearly all actives have a fitted effect of over 55% in size
#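 Chicken DT40 Tdp1-/- cells complemented with human TDP1, screened without camptothecin (DMSO vehicle only), 400 cells/well. Compounds pin-transferred, cells incubated at 37 °C for at least 48 hr. Growth read as ATP-dependent luminescence (CellTiter-Glo, 30 min at RT).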
# MCF10A rereplic: A quantitative high throughput screen for small molecules that induce DNA re-replication in MCF 10a normal breast cells; MCF 10A DNA re-replication, Hoechst nuclear intensity, 48 h; 350,000 compounds, 2.9% hits; Potency, µM (doses to about 46.1 µM), for inactives: top-dose activity, positive = re-replication, hits mostly activators; note: potency is the fitted concentration of half-maximal effect; % of control where 0% means no effect; nearly all actives have a fitted effect of over 50% in size
# Starred values were filed as active, the others as inactive; ? = inconclusive; / = not tested or not shown; [ ] = remark or other dose. Unless noted, calls come from the whole dose curve; as a rule, active = well fitted curve in the direction sought with a large enough effect; inconclusive = small, poorly fitted or top-dose-only effect, or another doubt; inactive = no such curve, though single readings can be large; an effect the other way counts as inactive or inconclusive.
SMILES,DT40 TDP1 CPT,SW480 rereplic,IL-1B inflam inh,Chronic BCR inh,TDP1 cell noCPT,MCF10A rereplic
O=c1c(-c2ccc(F)c(F)c2)nc2cncnc2n1C1CC1,-1.7%,/,/,/,16.5%,/
CCNc1ccc(Br)cc(C(=O)/C=C/c2ccccc2Cl)c1=O,9.2µM*,?,-104.3*,/,10.3µM*,?
Oc1ccccc1/C=N/Nc1cc(N2CCCC2)nc(N2CCCC2)n1,11.6µM*,?,-103.2*,20.5%,11.6µM*,18.4µM*
NS(=O)(=O)c1ccc(CCNC(=O)c2coc3ccccc3c2=O)cc1,1.6%,1.1%,20.1,-7.8%,-14.5%,0.3%
Cc1ccc(-c2n[nH]c(=S)n2C)cc1,25.9µM*,-7.2%,-4.7,4.3%,16.4µM*,-1.9%
CC(=NNC(=O)c1ccncc1)c1cccc(Br)c1,0.4%,-6.5%,-15.8,/,-9.9%,-6.6%
CC1CC(C)CN(S(=O)(=O)c2cc3c4c(c2)CCC(=O)N4CCC3)C1 (configuration not stated),?,1.2%,-4.8,1.0%,18.4µM*,6.3%
CCCCCCC[C@@H](C/C=C/CCC(=O)N(C)C/C(=C/Cl)C/C(=C\C(=O)N1C[C@H](O)CC1=O)OC)OC,9.2µM*,?,-70.6*,?,9.2µM*,?
CC(C)COc1ccc(C(=O)Nc2cccc(-c3nc4ccccc4[nH]3)c2)cc1,18.4µM*,/,/,/,20.6µM*,/
COCCCNc1nc2nonc2nc1N1CCN(Cc2cccc(C)c2)CC1,?,0.6%,8.2,11.1%,?,-20.3%
O=C(Nc1cccc(-c2nc3ccccc3s2)c1)c1cc(-n2cnnc2)ccc1Cl,9.2µM*,?,?,?,16.4µM*,?
CN(C(=O)Cn1cc(C(F)(F)F)cc(Cl)c1=O)C1CCS(=O)(=O)C1 (configuration not stated),6.6%,-9.9%,3.8,-11.5%,-4.8%,-1.3%
Cc1cccc(C)c1NS(=O)(=O)c1ccc(-c2cnc(C3CC3)o2)cc1,0.0058µM*,?,49.6,?,0.116µM*,?
Cc1cccc(NC(=O)CN(C)S(=O)(=O)c2ccc3c(c2)CCC(=O)N3)c1C,-12.6%,/,/,/,-21.1%,/
C/C(=N\NC(=O)C(c1ccccc1)c1ccccc1)c1ccc(O)cc1,?,2.9%,-2.2,0.9%,?,-0.4%
Cc1ccc(CNS(=O)(=O)c2ccc3[nH]c4c(c3c2)CCCCC4)cc1,?,/,/,/,14.6µM*,/
CC(C)OCCCNC(=O)CN1C(=O)/C(=C/c2ccccc2)Sc2ccccc21,?,0.6%,0.0,-7.7%,?,23.8%
Cc1csc(=O)n1CCC(=O)OCC(=O)c1c(N)n(CC(C)C)c(=O)n(C)c1=O,18.4µM*,-0.4%,16.6,23.6%,14.6µM*,-2.5%
CCc1nc(C)cn1S(=O)(=O)c1ccc(Cl)c(Cl)c1Cl,18.4µM*,7.7%,-24.6,4.2%,20.6µM*,8.0%
COc1ccc(CN2CCN(C(=O)c3ccccc3C(=O)c3ccccc3)CC2)cc1F,?,/,-19.7,/,?,/
COc1ccc(C(=O)N2CCC[C@@]3(CCN(Cc4ccc(C#N)cc4)C3)C2)cc1,-7.0%,/,/,/,?,/
Cc1cccc(C)c1OCC(=O)Nc1c(C(=O)c2ccccc2)oc2ccccc12,0.8%,/,/,/,-25.0%,/
O=C(Nc1ccc2oc(-c3ccncc3)nc2c1)c1ccc(F)cc1,-2.9%,-0.5%,-7.0,8.1%,-19.8%,0.2%
CCN1C(=O)[C@H]2[C@@H](c3ccc(-c4ccc5c(c4)OCO5)c(OC)c3)N[C@@](C)(C(=O)OC)[C@H]2C1=O,?,-12.2%,15.6,4.8%,?,-9.2%
c1ccc(-c2cccc(-c3ccccn3)n2)nc1,2.06µM*,?,47.1,11.2%,3.66µM*,?
SMILES,DT40 TDP1 CPT,SW480 rereplic,IL-1B inflam inh,Chronic BCR inh,TDP1 cell noCPT,MCF10A rereplic
COC(=O)c1sc2nc(-c3ccccc3)c3c(c2c1N)CCCC3,-9.8%,?,-18.1,-2.1%,-26.3%,?
O=[N+]([O-])c1cc(CN2CCCC2)c2cccnc2c1O,2.6%,-3.0%,-3.3,2.3%,?,22.1%
CCOc1ccc2c(c1)c(N=O)c(O)n2C,3.8%,0.5%,-63.9*,-9.5%,?,12.0%
COc1cccc(OC)c1C(=O)Nc1cccc(-c2nc3ccccc3[nH]2)c1,?,3.6%,0.0,?,18.4µM*,1.6%
COc1cc(NC(=O)c2ccccc2)c(OC)cc1NC(=O)Cc1ccc(C)cc1,-6.5%,1.7%,33.9,6.7%,-23.8%,?
O=c1c2ccc(F)cc2sn1-c1ccccc1,2.59µM*,/,-105.9*,/,2.91µM*,/
NCCNC[C@@H]1COC2(CCCCCCCCCCC2)O1,?,?,-68.3*,?,23.1µM*,?
O=C1[C@@H]2[C@@H]3C[C@@H]([C@H]4ON=C(c5ccc(Cl)cc5)[C@@H]34)[C@@H]2C(=O)N1C1CCCCC1,16.4µM*,-0.3%,-20.3,0.8%,9.2µM*,?
CCOc1ccc(NC(=O)Cn2nnc(C(=O)NCc3ccc4c(c3)OCO4)c2N)cc1,-2.4%,-1.4%,20.9,0.6%,11.0%,?
COc1ccc(/C(C)=N/NC(=O)c2ccncc2)cc1[N+](=O)[O-],1.6%,-2.6%,32.0,?,-3.9%,?
COc1cccc(-c2cc(NC=O)c3ncc(-c4ccc(OC)c(OC)c4)n3c2)c1,5.17µM*,/,-29.7,/,4.11µM*,/
